Bioassay records as filed in PubChem.
Only some compounds are listed: those with a hit (about 9.4% of all), similar ones and a draw of the others.
SARS PLpro yeast: blocks SARS-CoV papain-like protease in a yeast assay | S. cerevisiae expressing SARS-CoV PLpro, growth rescue | 330,000 compounds, 0.19% hits | AID 485353 | Potency, µM (titrated, usually from 32.9 µM), for inactives: at the top dose activity, positive = growth rescue, actives largely listed as activators; calls by dose curve; further: 0% is about no effect; nearly all actives have a fitted effect of over 55% in size
Pf growth 48h: inhibits P. falciparum growth in the first generation, 48 h | P. falciparum luciferase growth in erythrocytes, 48 h | AID 504832 | Potency, µM (doses to about 28.7 µM), for the others: top-dose activity change, negative = inhibition, hits mostly inhibitors | 310,000 compounds, 5.9% hits; further: on the % scale 0 is the no-effect control and ±100 the full control effect
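First compound was added to culture medium, then infected red cells at 0.1% parasitemia and 2% hematocrit (final). After incubation at 37 C under 5% CO2, luciferase detection reagent was dispensed and light output recorded.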
Pf growth 96h: P. falciparum growth inhibition at 96 hours; AID 504834; Potency, µM (series often up to 28.7 µM), inactives show at the top dose activity change, negative = inhibition, most hits filed as inhibitors; 320,000 compounds, 6.9% hits; P. falciparum luciferase reporter growth, 96 h; further: on the % scale 0 is the no-effect control and ±100 the full control effect
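P. falciparum expressing integrated firefly luciferase, in erythrocytes at 2% hematocrit, 0.05% parasitemia, incubated with compounds 96 h at 37 C, 5% CO2. Growth inhibition read as loss of luminescence; two-generation exposure targets delayed-death apicoplast inhibitors.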
AMA1 RON2 block: AMA1-RON2 (P. falciparum) interaction inhibition. AlphaScreen AMA1-biotinylated RON2 peptide binding. Potency, µM (top dose mostly 58.2 µM), without a hit: at the highest dose activity change, negative = inhibition, actives largely listed as inhibitors. 360,000 compounds, 0.2% hits;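 further: 0% = vehicle wells and -100% = peptide control; nearly all actives have a fitted effect of over 45% in size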
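AMA1 (3D7) with his tag at 25 nM final met compounds first, then biotinylated RON2 peptide at 25 nM; detection used donor plus acceptor beads, 10 µg/mL apiece, read by AlphaScreen after 30 min at room temperature.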
* hit, by the source's call; u = inconclusive; x = no result shown; [ ] = dose if it differs, or a comment. Unless noted, the call rests on the fitted dose curve; in most records, active means well fitted curve in the direction sought with a large enough effect; inconclusive means small, poorly fitted or top-dose-only effect, or another doubt; inactive means no such curve, though single readings can be large; an effect the other way counts as inactive or inconclusive. Potency means the concentration at half of the fitted maximal effect.

SMILES | SARS PLpro yeast | Pf growth 48h | Pf growth 96h | AMA1 RON2 block
COc1ccc(Nc2cc(O)c3ncccc3c2)cc1 | -24% | 0.47µM* | 0.41µM* | x
COc1ccc(Br)cc1CN1CCN(C(=O)Cc2ccccc2)CC1 | 7% | -1% | x | -2%
Oc1cc(-c2ccc(N3CCCCC3)nc2)cc2cccnc12 | 1% | 4.1µM* | 2.9µM* | x
N#Cc1cccc(NC(=O)COC(=O)c2ccccc2Sc2ccccc2C#N)c1 | 3% | 30% | 30% | -3%
CN1CCN(CC(O)COc2ccccc2)CC1 (centres undefined) | 0% | 42% | u | -2%
O=C(c1ccncc1)N1c2ccccc2Sc2ccccc21 | -9% | -7% | 11% | -11%
Cc1ccc(C(=O)COC(=O)C(C)N2C(=O)C3C4CCC(C4)C3C2=O)cc1 (centres undefined) | -8% | 10% | 8.3µM* | -6%
COc1ccc(-n2cc(CN(C)C(C)c3ccncn3)c(-c3cccc(F)c3)n2)cc1 (centres undefined) | -1% | 10µM* | 8% | 28%
COc1ccc(NC(=O)CN(C)C(=O)/C=C/c2cn(-c3ccccc3)nc2-c2ccc(F)cc2)cc1 | 5% | u | u | -17%
Cc1nc(N2CCN(Cc3ccccc3)CC2)nc2c1C(=O)CCC2 | 3% | u | -4% | 0%
Nc1c(S(=O)(=O)c2cccs2)c2nc3ccccc3nc2n1CC1CCCO1 (centres undefined) | 3% | u | 15% | 8%
COc1ccc(NS(=O)(=O)c2ccc(OC)c(N(C)S(=O)(=O)c3ccc(Cl)cc3)c2)cc1 | -4% | 12µM* | 3.7µM* | 0%
COc1ccccc1N1CCN(Cc2nc(-c3ccc(F)cc3)oc2C)CC1 | 23% | u | u | -13%
O=C(COC(=O)Cc1cccc(F)c1)NCCc1ccccc1 | 7% | 39% | -1% | 7%[11.6 µM]
CC1(C(=O)N2CCC(CC3CC(c4cccc(Br)c4)=NO3)(C(=O)NCC3CCCCC3)CC2)CC1 (centres undefined) | 9% | u | 2.9µM* | 24%
COc1ccc(-c2cc(-n3c(C(F)(F)F)nc4ccccc43)n(CCC#N)n2)cc1 | -27% | 13µM* | x | -21%
Cc1ccc(NC(=S)N/N=C2/CCCCc3ccccc32)cc1 | -3% | u | 12µM* | 37%
CC(C)n1c(C(O)c2ccc3c(c2)OCO3)nc2ccccc21 (centres undefined) | 1% | 9.3µM* | -10% | 10%
CCN(CC)S(=O)(=O)c1ccc(S(=O)(=O)NCc2cccs2)cc1 | -4% | 22% | 8.3µM* | -17%
CN(Cc1ccccc1)S(=O)(=O)c1ccc2[nH]cc(C(=O)NCC3CCCO3)c(=O)c2c1 (centres undefined) | 4% | 73% | 0.93µM* | 21%
CCOC(=O)N1C(=O)NC(=O)C1c1ccc(Cl)cc1 (centres undefined) | x | x | x | -4%
Cc1cc(C(=O)N/N=C/c2ccc([N+](=O)[O-])s2)n[nH]1 | -3% | u | 2.1µM* | 23%
CCn1cc(C(=O)NCC(C)C)c(=O)c2cc(F)c(N3CCN(C)CC3)cc21 | 1% | -9% | -18% | 14%
CCC(c1nnnn1CS(=O)(=O)c1ccc(C)cc1)N1CCN(c2nc3ccccc3s2)CC1 (centres undefined) | 7% | 8.3µM* | 9% | 6%
CCOC(=O)c1[nH]c(C)c(C(=O)NCCC2=CCCCC2)c1C | 2% | 85% | 5.2µM* | -3%
SMILES | SARS PLpro yeast | Pf growth 48h | Pf growth 96h | AMA1 RON2 block
C/C=C\C(=O)Nc1cccc(C2=NOC3(C2)C[C@@H](C(N)=O)N(C(=O)CC(c2ccccc2)c2ccccc2)C3)c1 (some centres undefined) | 5% | 10µM* | 13µM* | -3%
Cc1ccc(N(CC(=O)Nc2ccc(-c3nc4ccc(C)cc4s3)cc2)S(C)(=O)=O)cc1 | 4% | 193% | 82% | -3%
CC1CCCCN1Cc1c(O)ccc2c(=O)c(-c3ccc(Br)cc3)coc12 (centres undefined) | 0% | 7.4µM* | 5.9µM* | 10%
O=C(Nc1cccnc1)C1Cc2c(-c3ccccc3Oc3ccccc3)ccnc2O1 (centres undefined) | x | x | x | 0%
O=C(CNc1cccc(S(=O)(=O)N2CCCC2)c1)Nc1cccc(F)c1 | -2% | 3.7µM* | 10µM* | -7%
O=C1C=C(c2ccccc2)CC(c2cccs2)C1n1cnc([N+](=O)[O-])c1 (centres undefined) | -15% | u | u | 6%
Cc1nccn1Cc1ccccc1 | 7% | 42% | 37% | 1%
COc1ccc(OC)c(N(C(=O)c2snc(C(N)=O)c2N)C(C(=O)NCc2ccccc2)c2ccc(O)cc2)c1 (centres undefined) | 0% | 10µM* | 13µM* | -25%
O=C(NCc1ccc(Cl)cc1)c1ccncc1 | 7% | 3% | u | -1%
Cc1ccc2nc(SCC(=O)NC3CCCCC3)nc(=O)n2c1 | 0% | -2% | 0% | 10%
N#Cc1c(SCC(=O)Nc2ccc(Cl)cc2Cl)sc2c(O)cc(=O)[nH]c12 | 4% | 2.9µM* | 6% | -14%
CSc1nc(-c2ccco2)cc(-c2ccccc2)c1C#N | 2% | 47% | u | 25%
NS(=O)(=O)c1ccc(NC(=O)N2c3ccccc3Sc3ccccc32)cc1 | -14% | u | 2.3µM* | -6%
O=C(CN1C(=O)CC(c2ccccc2)=Nc2ccccc21)NCc1ccco1 | 1% | 6% | 17% | 3%
COc1ccc(NC(=O)CN2CCc3ccccc3C2)c(OC)c1 | -1% | 1% | u | 4%
Oc1ccc(C[C@@H]2CNCCN2CCc2cccc3ccccc23)cc1 | -2% | 13µM* | u | 12%
Cc1cc(C)c2c(=O)[nH]c(SCC(=O)Nc3ccccc3)nc2n1 | -2% | x | x | -30%
CCOc1ccc(S(=O)(=O)N2CCC(C(=O)OCc3cccc(OC)c3OC)CC2)cc1 | -3% | 9.3µM* | u | 1%
COc1ccc(-c2cc(C(=O)Nc3c(C)n(C)n(-c4ccccc4)c3=O)c3ccccc3n2)c(OC)c1 | 24% | 12µM* | 15µM* | -10%
CCN1CCN(C(=O)CS(=O)(=O)Cc2nc(-c3ccc(C)cc3)oc2C)CC1 | -2% | 17% | u | -4%
CCOC(=O)c1oc2cc(O)ccc2c(=O)c1-c1ccccc1OC | -7% | -7% | -2% | -1%
N#Cc1c2c(c(N3CCN(c4ccccn4)CC3)n3c1nc1ccccc13)CCC2 | 2% | x | 0.13µM* | x
COc1cc(Cl)cc2c1Sc1ccccc1/C2=C/CCN(C)C | -3% | 12µM* | u | u
CCn1c(=O)c2sccc2n2c(CCCC(=O)N3CCN(c4ccccn4)CC3)nnc12 | 3% | 10µM* | u | 22%
CCOC(=O)c1ccc(NC(=O)CSc2nnc(CNc3ccc(OC)cc3)n2C)cc1 | 11% | 6.6µM* | 2%[5.75 µM] | 0%
Nc1nc2sc3c(c2c(=O)s1)CCCC3 | -35% | 65% | 0% | -5%
COc1ccc(CCNC(=O)C(=O)NCC2OCCN2S(=O)(=O)c2ccc3c(c2)OCCO3)cc1OC (centres undefined) | 1% | u | 12µM* | -3%
COc1ccc(NC(=O)c2cccs2)cn1 | -2% | 18% | 102% | -8%
